The list is not random: actives were taken first. Their share in the collection is about 3.1%.
TR SRC2 fluor cs = alters Texas Red total fluorescence, flagging assay interference | TRb/SRC2 Texas Red total fluorescence interference | Potency, µM (top dose mostly 106 µM) | 0.29% of 280,000 active | AID 1479; active = well fitted curve in either direction with a large enough effect; inconclusive = small, poorly fitted or top-dose-only effect
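Flags fluorescent or light-absorbing compounds by total fluorescence, S + 2P, at 555 nm excitation and 632 nm emission. Mixture: 20 nM Texas Red SRC2 peptide, 0.6 uM human TRb LBD, 1 uM T3, 5% DMSO; compound exposure 5 h at ambient temperature.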
Tau fibril FP = blocks human tau fibril formation measured by polarization; K18 P301L tau heparin fibrillization, Alexa594 FP, 6 h; Potency, µM (top dose mostly 57.7 µM), hits mostly inhibitors; 0.39% of 280,000 active; also: nearly all actives have a fitted effect of over 55% in size
Target sequence (P10636 561-689 P618L limits assumed): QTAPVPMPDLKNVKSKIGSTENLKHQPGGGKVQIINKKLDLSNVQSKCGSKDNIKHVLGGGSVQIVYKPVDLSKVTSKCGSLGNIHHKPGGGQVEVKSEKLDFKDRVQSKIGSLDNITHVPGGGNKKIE
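Recombinant K18 P301L […], labeled with Alexa 594 at 0.24 uM over 15 uM unlabeled; heparin inducer 20 uM final; 37 C, 6 hr; FP endpoint.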
Tau fibril ThT = blocks human tau fibril formation measured by thioflavin T; 2.1% of 270,000 active; recombinant tau K18 P301L, heparin-induced fibrillization, ThT fluorescence; AID 1460; Potency, µM (titrated, usually from 57.4 µM), usual class: inhibitors; also: nearly all actives have a fitted effect of over 55% in size
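Fibril formation assay: tau K18 P301L at 15 uM with trace Alexa 594 label, heparin inducer 20 uM, pH 7 sodium acetate buffer, 37 C for 6 hr; endpoint ThT signal.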
Tau fluor cs = counter-screen for tau fibril formation inhibitors; tau K18 P301L Alexa594 fluorescence, heparin fibrillization; Potency, µM (highest dose often 57.7 µM); 0.93% of 280,000 active; also: nearly all actives have a fitted effect of over 55% in size
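Human tau K18 P301L (15 uM unlabeled, 0.24 uM Alexa 594-labeled) in 100 mM sodium acetate pH 7 with 20 uM heparin, 6 hr at 37 C. ThT 30 uM added, 1 hr ambient; Alexa 594 FP and total fluorescence read at 555/632 nm.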
TRb SRC2 PPI = TRbeta-SRC2 interaction inhibition; TRbeta-SRC2 peptide binding, fluorescence polarization; receptor liganded with 1 µM T3; Potency, µM (titrated, usually from 106 µM), hits mostly inhibitors; 0.065% of 280,000 active; also: nearly all actives have a fitted effect of over 50% in size
Target sequence (P10828 whole entry, looked up): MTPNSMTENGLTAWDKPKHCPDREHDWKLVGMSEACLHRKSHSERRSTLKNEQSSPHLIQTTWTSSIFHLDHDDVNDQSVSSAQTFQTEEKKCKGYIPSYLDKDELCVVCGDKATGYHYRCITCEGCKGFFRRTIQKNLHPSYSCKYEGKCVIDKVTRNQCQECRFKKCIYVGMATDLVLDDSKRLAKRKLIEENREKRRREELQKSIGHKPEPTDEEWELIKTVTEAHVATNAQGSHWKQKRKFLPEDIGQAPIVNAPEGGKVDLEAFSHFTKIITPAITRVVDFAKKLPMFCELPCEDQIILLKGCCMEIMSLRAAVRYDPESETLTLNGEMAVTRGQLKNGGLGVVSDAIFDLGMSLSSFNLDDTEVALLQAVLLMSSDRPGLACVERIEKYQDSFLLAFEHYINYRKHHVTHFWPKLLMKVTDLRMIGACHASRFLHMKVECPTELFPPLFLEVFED
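Polarization signal, normalized between peptide-alone and full complex controls, measured compound effects on T3-liganded human TRb LBD (0.6 uM) binding 20 nM Texas Red SRC2 peptide after 5 hr.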
Each line names hits and unclear results; the compound was inactive in the other large screens; ! = not confirmed by another sample; [ ] = another dose, or the depositor's remark. Unless noted, calls follow the shape of the dose curve; as a rule, active = well fitted curve in the direction sought with a large enough effect; inconclusive = small, poorly fitted or top-dose-only effect, or another doubt; inactive = no such curve, though single readings can be large; an effect the other way counts as inactive or inconclusive.

COc1ccc(NC(=O)Nc2cccc([N+](=O)[O-])c2)cc1Cl	Tau fibril FP inconclusive, Tau fibril ThT 16µM, Tau fluor cs 14µM[quencher]
CC(C)(C)c1ccc(/C=N/NC(=O)Cc2c[nH]c3ccccc23)cc1	Tau fibril ThT inconclusive, Tau fluor cs 14.1µM[quencher]
CC(C)(C)OC(=O)NCCCC1=CC2=CC(=O)C(C)(OC(=O)CCc3ccccc3)C(=O)C2=CO1 (stereo not given)	Tau fibril FP inconclusive
CC(C)(C)C(=O)N1CCN(c2ccc([N+](=O)[O-])c(NCc3cccnc3)c2)CC1	Tau fibril ThT inconclusive
CC(=O)NCCN=C(C)c1sc2ccccc2c1O	Tau fibril ThT inconclusive
CCCCn1c(O)c(/C=C/C=C/C=Nc2ccccc2)sc1=S	Tau fibril FP inconclusive, Tau fibril ThT 3.2µM
CCN1CCCC1Cn1c(-c2ccccc2)nc2c(N3CCOCC3)nc(C)nc21 (stereo not given)	none
COc1ccc(Nc2nc(Cl)nc(NCCO)n2)cc1	none
CCn1cnc2cc(NCc3ccc(N(C)C)cc3)ccc21	Tau fibril ThT inconclusive, Tau fluor cs 11.2µM[quencher]
O=C(N/N=C/c1ccc(-c2ccccc2[N+](=O)[O-])o1)[C@H]1C[C@@H]1c1ccccc1	Tau fibril FP inconclusive, Tau fibril ThT 4.5µM, Tau fluor cs inconclusive
COc1ccc(/C=N/Nc2nnc(-c3ncc[nH]3)c3ccccc23)cc1	Tau fibril ThT inconclusive
CC(C)(C)C(=O)c1sc(Nc2ccccc2)nc1N	Tau fibril ThT inconclusive, Tau fluor cs inconclusive
CC(=O)c1ccc(NC(=O)COC(=O)c2ccccc2N=Nc2ccc(N(C)C)cc2)cc1	none
CCOc1ccccc1NC(=O)CSc1nccn1Cc1ccc(F)cc1	none
O=C(N/N=C/c1ccc(-c2cccc([N+](=O)[O-])c2)o1)c1cccs1	Tau fibril ThT inconclusive
COc1c(-c2ccc(O)cc2)oc2cc(O)cc(O)c2c1=O	none
Cc1ccc(N=Nc2ccc(N)cc2C)c(S(N)(=O)=O)c1	Tau fibril ThT 14µM, Tau fluor cs inconclusive
Cc1ccccc1Nc1c(-c2ccc(N3CCOCC3)cc2)nc2ccc(Br)cn12	Tau fibril ThT inconclusive
COc1ccc(NC(=O)N2c3ccccc3C(C)=CC2(C)C)cc1	Tau fibril ThT inconclusive
COc1cc(OC)c(N(C)C(=O)Nc2cn(CC(C)C)c(=O)c3ccccc23)cc1Cl	none
COc1ccc(-c2ccc(/C=N/NC(=O)c3cccnc3)o2)c([N+](=O)[O-])c1	Tau fibril FP inconclusive, Tau fibril ThT 2.8µM
CCN1CCN(CCCNC(=O)Cn2c(-c3cccs3)cc3cc(F)ccc32)CC1	TR SRC2 fluor cs 141µM[quencher], TRb SRC2 PPI inconclusive
COc1ccc(C2C(=O)N(C3CCCCC3)CC(=O)N2C2CCCC2)cc1 (stereo not given)	none
CCOc1cc(/C=C/c2cc(C(F)(F)F)[nH]c(=O)n2)ccc1O	Tau fibril ThT 14.1µM
COc1ccc(Nc2c(-c3ccccn3)nc3ccc(Cl)cn23)cc1	Tau fluor cs inconclusive
NC(=O)COC(=O)C12CC3CC(CC(O)(C3)C1)C2	none
COc1ccccc1CC(=O)Nc1ccc2nc(Nc3cccc(Cl)c3)cc(C)c2c1	Tau fibril FP inconclusive, Tau fibril ThT inconclusive, Tau fluor cs 4µM[quencher]
O=C(Nc1cccc(F)c1)C1CCN(S(=O)(=O)c2ccc3[nH]c4c(c3c2)CCCCC4)CC1	Tau fluor cs 28µM[quencher]
COc1ccc(/C=C2\CCn3c2nc2cc(C(=O)O)ccc2c3=O)cc1O	TR SRC2 fluor cs 0.32µM[quencher], TRb SRC2 PPI inconclusive
NN/C(=C\[N+](=O)[O-])Nc1ccc(Cl)cc1	Tau fibril ThT 16µM, Tau fluor cs inconclusive
C=CC1=C2C=C(C3CC3)N(Cc3ccco3)C=C2C(=O)C(C)(OC(=O)c2ccco2)C1=O (stereo not given)	none
Cn1c(=O)c2[nH]c(N=Nc3ccc(N)cc3N)nc2n(C)c1=O	Tau fibril ThT 14.1µM, Tau fluor cs inconclusive
CCOC(CNC(=O)c1ccc(N2CCc3ccccc32)c([N+](=O)[O-])c1)OCC	Tau fibril FP inconclusive, Tau fibril ThT 13µM, Tau fluor cs inconclusive
N=C1c2ccccc2CN1c1ccc(N2CCOCC2)c(S(=O)(=O)Nc2ccc(Cl)cc2)c1	Tau fibril FP inconclusive, Tau fibril ThT 31.6µM
O=c1c(-c2c(O)cc(O)c3c(=O)cc(-c4ccc(O)cc4)oc23)c(-c2ccc(O)cc2)oc2cc(O)cc(O)c12	Tau fibril FP inconclusive, Tau fibril ThT 15.8µM, Tau fluor cs inconclusive
COc1ccc(/C=N/Nc2nc3ccccc3[nH]2)c(OC)c1OC	Tau fibril ThT inconclusive, Tau fluor cs inconclusive
CCOC(=O)c1c(C=O)c(C)n(Cc2ccc(Cl)cc2)c1C	Tau fibril ThT inconclusive
Cc1nn(-c2ccccc2)c(N2CCCC2)c1/C=C1\N=C(c2ccc(F)cc2)OC1=O	none
CCN(C(=O)c1c(C)oc2ncn(CC(C)C)c(=O)c12)c1cccc(Cl)c1	none
COc1ccc(Cl)cc1C(Nc1cccnc1)c1ccc2cccnc2c1O (stereo not given)	Tau fibril FP inconclusive, Tau fibril ThT 28.2µM
CCNc1nc(NC(C)CC)nc(OC)n1 (stereo not given)	none (no result: Tau fibril FP, Tau fibril ThT, Tau fluor cs)
NCC(c1ccccc1)c1c[nH]c2ccccc12 (stereo not given)	none
COc1ccc(NC(=O)N2c3ccc(OC)cc3C(C)=CC2(C)C)cc1	Tau fibril FP inconclusive, Tau fibril ThT 31.6µM, Tau fluor cs inconclusive
CN(C)S(=O)(=O)c1cc(NC(=O)CSc2ncc(C(F)(F)F)cc2Cl)ccc1Cl	Tau fibril FP 28.2µM, Tau fluor cs inconclusive
COc1ccc2c(c1)c1c(c(=O)n(Cc3ccccc3)c(=O)n1CC(=O)Nc1c(C)cccc1C)n2C	none
CN1CCc2nc3sc(C(=O)NCc4ccccc4)c(N)c3cc2C1	Tau fibril ThT 14µM, Tau fluor cs inconclusive
CC(C)C(=O)Nc1nc2cc3c(cc2s1)OCO3	none
Nc1c(C(=O)c2ccccc2)sc(Nc2ccc(Cl)c(Cl)c2)c1C(=O)Nc1ccccc1	Tau fibril ThT 20µM, Tau fluor cs inconclusive
O=c1[nH]c2ccc(Br)cc2c(-c2ccccc2)c1CN1CCOCC1	Tau fibril FP inconclusive, Tau fibril ThT 22µM
Cc1ccccc1Cn1c2ccccc2c2cnn(CC(=O)NCCCc3ccccc3)c(=O)c21	none

Bioassay records from PubChem BioAssay.
